This is part of a sample that, as a whole, favours compounds with a hit. Of some 83,000 tested, about 20% had one in any assay.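 How to read the values: 0–100, growth inhibition (40 = 60% inhibited); 0, no net growth; -100 to 0, cell death (-40 = 40% of starting cells died; -100 = all dead).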 Values without a mark were called inactive. Activity calls are given as the source filed them. Rule for the calls: active = growth percent below 10; inactive = the rest.

The test system of this test is MDA-MB-468 breast. The test is described as follows: NCI-60 one-dose screen, 48 h (100 = growth as untreated, 0 = no growth, -100 = all killed). The conditions noted are these: 10 µM unless noted.
For the compound `NC(N)=Nc1ccc(Oc2cccc(Oc3ccc(Cl)c(C(F)(F)F)c3)c2)cn1`, the growth is -79.3% (active).
Take `CC(C)[C@]12O[C@H]1[C@@H]1O[C@]13[C@]1(O[C@H]1C[C@H]1C4=C(CC[C@@]13C)C(=O)OC4)[C@@H]2OC(=O)CN(C)C`: the growth was -55.2% (active).
As for `Cc1[nH]nc(C(N)=O)c1[N+](=O)[O-]`, the growth was 85.5%.
In the case of `C/C(Cc1ccc(Cl)cc1)=C(\c1ccc(OCCN2CCCCCC2)cc1)c1ccc(OC(=O)Cc2ccccc2)cc1`, the growth was 69%.
Regarding `NC(=O)C12C(=O)NC(=O)C1(C(=O)O)C21CCCC1` (stereo not given), the growth is 112%.
Then `Cc1nc(N/N=C/c2cn(-c3ccccc3)nc2-c2cc3ccccc3oc2=O)sc1N=Nc1ccccc1`, with 89.7%.
For the compound `COc1cc(CNC(=O)c2ccsc2Nc2ccnc(C(F)(F)F)c2)ccc1O`, the growth is 95.6%.
Consider `CCOc1c(B(O)O)cccc1-c1nc2ccc3[nH]ncc3c2c2c1CCCC2`, for which the growth was 51.1%.
`O=C(Cc1cccc(OC(F)(F)F)c1)Nc1ccc(CCCCc2nnc(NC(=O)Cc3ccccn3)s2)nn1`: the growth is 52.3%.
Regarding `C=C1C(=O)O[C@H]2[C@H]1CC/C(Cn1cc(-c3cccc(Cl)c3)nn1)=C\CC[C@@]1(C)O[C@@H]21`, the growth is -66.1% (active).
Then `O=C(Nc1cnc(Nc2ccc(N3CCOCC3)nc2)nc1Oc1ccc(C(F)(F)F)cc1)c1ccncc1`, with 103%; and `COc1ccc(C2CC(c3cccc(Nc4ccncc4)c3)=NN2c2ccccc2)cc1` (stereo not given), with 15.7%.
As to `N#CC1CCc2c(c(-c3ccc4nc(N)sc4c3)nc3ccc4[nH]ncc4c23)C1` (stereo not given), the growth is 21.4%.
Then `CN1C(=O)NC(c2ccc3c(c2)OCO3)C=C1c1ccccc1` (stereo not given), with 98.2%; and `O=C(/C=C/c1ccc(Cl)cc1)c1ccc(NC(=O)N2CCN(c3cc4c(cc3F)c(=O)c(C(=O)O)cn4C3CC3)CC2)cc1`, with 96.6%.
Take `c1ccc2c(c1)oc1c3cccnc3ccc21`: the growth is -62% (active).
Then `Cn1/c(=N/NC(N)=S)ccc2ccccc21`, with 24.9%.
Then `CCCCN1C(=O)/C(=c2\sc3n(c2=O)C2C(NN=3)N(CC)C(=O)N2CC)c2ccccc21` (stereo not given), with 1.69% (active).
Take `O=Cc1[nH]c(Sc2ccccc2)c2ccccc12`: the growth is 47.7%.
`COc1ccc(-c2nnc(COc3ccc(Cl)cc3Cl)o2)cc1OC`: the growth is 71.9%.
For `O=C1C(OCCOc2ccccc2)=C(OCCOc2ccccc2)C(=O)c2ccccc21`, the growth is 72.9%.
Then `C#Cc1nc(C2=C(C)C(=N\O)/C(=N/O)C2)cs1`, with 82.6%.
For `CC(=O)c1c(/C=C/c2ccc(C)cc2)c2ccccc2[nH]c1=O`, the growth was 110%.
With `Nc1ccc2ccc(N)cc2c1`, the growth is 75.8%.
Take `Cc1nn(-c2ccccc2)c2c1oc(=O)c1cc(Cl)ccc12`: the growth was 98.7%.
`CCO/C=C1\SC(=S)N(c2cccc(O)c2)C1=O`: the growth is 87.6%.
Regarding `COc1ccccc1-c1c(-c2ccc(Cl)cc2)c2cc3c(cc2[nH]c1=O)OCCO3`, the growth was 62.7%.
As to `O=C(N(c1ccccc1)c1ccccc1)n1ccc2nc(Cl)nc(Cl)c21`, the growth is -0.952% (active).
Then `C=C(C)COc1ccc(C(C)(C)C)cc1`, with 91.2%; and `Nc1nc2ccccc2c2c(=O)c3cc(Cl)ccc3sc12`, with 21.3%.
As to `O=C(Nc1ccccc1)Nc1nc2ccc([N+](=O)[O-])cc2s1`, the growth was -22.6% (active).
As for `Cn1c(COC(=O)NCCc2ccccn2)nc2c(N3CCOCC3)nc(Cl)nc21`, the growth is -51.1% (active).
Consider `CCN(CC)CCNc1ccc(N=Nc2cnc3ccccc3c2)c2ccccc12`, for which the growth was -64.5% (active).
Regarding `COc1cnc2c(c1)C(=O)c1c-2n(CCCN2CCC(N)CC2)c(=O)c2cc([N+](=O)[O-])ccc12`, the growth was 74%.
In the case of `O=C(O)c1ccc(-c2nn(-c3ccc(C(F)(F)F)cc3)cc2CNc2ccc(Oc3ccccc3)cc2)cc1`, the growth was 117%.
Then `COc1ccc(S(=O)(=O)NCCCNc2cc(-c3c(-c4cccc(OC)c4)nc4sccn34)ccn2)cc1`, with 11.3%.
`O=C1NC(=O)N(Cc2ccccc2)CC1Br` (stereo not given): the growth was 104%.
As to `COc1ccc(-c2c(C(N)=O)c(N)n(Cc3nc4ccccc4[nH]3)c(=O)c2C#N)c(OC)c1`, the growth is 99.2%.
Then `C=C1CCC2C3(C)COC(c4ccccc4Br)OC3CCC2(C)C1C/C=C1/C(=O)OCC1OC(C)=O` (stereo not given), with -34.3% (active).
With `CCC(C)(C)c1ccc(OCCCCCCN2CCNCC2)cc1`, the growth was -9.22% (active).

(Values after PubChem BioAssay (NCI).)
